# From PubChem BioAssay (NCI)
# Values joined by “and” are separate entries in the source; they are usually repeats but may differ in a detail not shown here. Equal values may be shown once. Compounds without any hit were thinned out: in the full panel of roughly 79,000, 15% have a hit. More than one record can exist for a structure, and the calls need not agree. Active and inactive are the calls of the source. Cut-off read from the data, not from the text of the source: active = growth inhibition above about 70%; inactive = the rest.
# Key:
# [1] = NCI Yeast Anticancer Drug Screen. Data for the rad52 strain (AID 147);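 note: 0% = growth of vehicle-treated control cultures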; details: S. cerevisiae rad52 mutant growth inhibition, stronger effect = higher value
# Summary of the method: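 Yeast strain carrying a DNA damage repair alteration was exposed to test compounds. Growth inhibition was measured relative to vehicle-treated controls.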
# [2] = NCI Yeast Anticancer Drug Screen. Data for the wt1 strain (AID 149);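 note: 0% = growth of vehicle-treated wt1 cultures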; details: S. cerevisiae wt1 strain (SPY 50644) growth inhibition, stronger effect = higher value
# Summary of the method: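 Each compound is tested on wt1 yeast and the loss of growth versus vehicle gives the inhibition value.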
# [3] = NCI Yeast Anticancer Drug Screen. Data for the rad50EPP+ strain (AID 151);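 note: 0% = growth of vehicle-treated control cultures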; details: S. cerevisiae rad50 mutant strain, stronger effect = higher value
# Summary of the method: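 Yeast strain carrying rad50 alteration (rad50EPP+) exposed to compounds; growth inhibition measured relative to vehicle-treated controls.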
# [4] = NCI Yeast Anticancer Drug Screen. Data for the rad50 strain (AID 155);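 note: 0% = growth of vehicle-only cultures of the same strain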; details: S. cerevisiae rad50 strain growth inhibition, stronger effect = higher value
# Summary of the method: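 Vehicle-treated cultures provide the reference for the growth inhibition reported for compound-exposed, repair-deficient yeast.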
# [5] = NCI Yeast Anticancer Drug Screen. Data for the mec2-1 strain (AID 157); details: S. cerevisiae mec2-1 strain, stronger effect = higher value
# Summary of the method: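 mec2-1 yeast strain, carrying an alteration in DNA damage repair or cell cycle control, was exposed to compounds; growth inhibition was measured relative to vehicle-treated controls.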
# [6] = NCI Yeast Anticancer Drug Screen. Data for the rad14 strain (AID 159);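 note: 0% = growth of vehicle-treated control cultures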; details: S. cerevisiae rad14 strain growth inhibition, stronger effect = higher value
# Summary of the method: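 Inhibition of growth is reported for a repair-deficient yeast mutant following compound treatment, calculated relative to cultures that received vehicle.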
# [7] = NCI Yeast Anticancer Drug Screen. Data for the sgs1 mgt1 strain (AID 161);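 note: 0% = growth of cultures given vehicle only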; details: S. cerevisiae sgs1 mgt1 strain, stronger effect = higher value
# Summary of the method: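 Growth of a repair-deficient yeast mutant was monitored after compound treatment and expressed as inhibition relative to vehicle-treated cultures.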
# [8] = NCI Yeast Anticancer Drug Screen. Data for the CLN2oe strain (AID 163);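 note: 0% = growth of vehicle-only control cultures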; details: S. cerevisiae CLN2oe strain, stronger effect = higher value
# Summary of the method: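 Yeast cells carrying a defined cell-cycle control alteration were exposed to test compounds. Growth inhibition was scored against vehicle-treated control cultures.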
# [9] = NCI Yeast Anticancer Drug Screen. Data for the cln2 rad14 strain (AID 165);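 note: 0% = growth equal to vehicle treated cultures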; details: S. cerevisiae cln2 rad14 strain, stronger effect = higher value
# Summary of the method: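 Yeast carrying cln2 and rad14 alterations (cell cycle control and DNA damage repair) were exposed to compounds. Growth inhibition was measured against vehicle-treated controls.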
# [10] = NCI Yeast Anticancer Drug Screen. Data for the bub3 strain (AID 167); details: S. cerevisiae bub3 mutant strain, stronger effect = higher value
# Summary of the method: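 Mutant yeast screening strain plus compound; vehicle-treated cultures serve as the 0% inhibition reference.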
# [11] = NCI Yeast Anticancer Drug Screen. Data for the wt2 strain (AID 169); details: S. cerevisiae wt2 strain growth inhibition, stronger effect = higher value
# Summary of the method: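 Yeast cells were exposed to test compounds, and growth inhibition was measured relative to vehicle-treated controls.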
# [12] = NCI Yeast Anticancer Drug Screen. Data for the mlh1 strain (AID 171);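 note: 0% = growth of vehicle-treated control cultures of the same strain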; details: S. cerevisiae mlh1 strain growth inhibition, stronger effect = higher value
# Summary of the method: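 Yeast carrying a defined genetic alteration in DNA damage repair or cell cycle control were exposed to test compounds. Growth inhibition was measured relative to vehicle-treated controls.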
# [13] = NCI Yeast Anticancer Drug Screen. Data for the mlh1 rad18 strain (AID 175); details: S. cerevisiae mlh1 rad18 strain growth inhibition, stronger effect = higher value
# Summary of the method: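 Growth inhibition of the yeast strain was measured after compound exposure and expressed relative to vehicle-treated controls. The strain carries defined defects in DNA damage repair.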
# [14] = NCI Yeast Anticancer Drug Screen. Data for the rad18 strain (AID 177); details: S. cerevisiae rad18 mutant growth inhibition, stronger effect = higher value
# Summary of the method: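 Yeast carrying a defined DNA damage repair alteration were exposed to compounds. Growth inhibition was expressed relative to vehicle-treated controls.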
# [15] = NCI Yeast Anticancer Drug Screen. Data for the mgt1 strain (AID 153); details: S. cerevisiae mgt1 mutant growth inhibition, stronger effect = higher value
# Summary of the method: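 Yeast mgt1 strain (DNA repair/cell-cycle alteration panel) exposed to compounds; growth inhibition measured relative to vehicle-treated controls.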
# [16] = NCI Yeast Anticancer Drug Screen. Data for the sgs1 strain (AID 173);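 note: 0% = growth of vehicle-only control cultures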; details: S. cerevisiae sgs1 mutant, stronger effect = higher value
# Summary of the method: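 Yeast mutant strains carrying defined defects in DNA damage repair or cell cycle control were exposed to test compounds. Growth inhibition was scored against vehicle-treated controls.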
# [17] = at 5.0 µM (retest, dose inferred, filed as 0.5)
# [18] = at 50.0 µM (retest, dose inferred, filed as 5.0)
smiles,measurement,setting,value
CCOC(=O)C1=C(C)NC(C)=C(C(=O)OCC)C1c1cccc([N+](=O)[O-])c1,growth inhibition,[1]; at 1.2 µM,-90% (inactive)
same,growth inhibition,[1]; at 3.7 µM,-81% (inactive)
same,growth inhibition,[1]; at 11.0 µM,-35% (inactive)
same,growth inhibition,[1]; at 33.0 µM,17% (inactive)
same,growth inhibition,[1]; at 100.0 µM,73% (active)
same,growth inhibition,[2]; at 1.2 µM,-53% (inactive)
same,growth inhibition,[2]; at 3.7 µM,-41% (inactive)
same,growth inhibition,[2]; at 11.0 µM,-22% (inactive)
same,growth inhibition,[2]; at 33.0 µM,37% (inactive)
same,growth inhibition,[2]; at 100.0 µM,88% (active)
same,growth inhibition,[3]; at 1.2 µM,-54% (inactive)
same,growth inhibition,[3]; at 3.7 µM,-78% (inactive)
same,growth inhibition,[3]; at 11.0 µM,-91% (inactive)
same,growth inhibition,[3]; at 33.0 µM,-93% (inactive)
same,growth inhibition,[3]; at 100.0 µM,-103% (inactive)
same,growth inhibition,[4]; at 1.2 µM,-39% (inactive)
same,growth inhibition,[4]; at 3.7 µM,0% (inactive)
same,growth inhibition,[4]; [17],34% (inactive)
same,growth inhibition,[4]; at 11.0 µM,31% (inactive)
same,growth inhibition,[4]; at 33.0 µM,65% (inactive)
same,growth inhibition,[4]; [18],80% (active)
same,growth inhibition,[4]; at 50.0 µM,90.8% (active)
same,growth inhibition,[4]; at 100.0 µM,88% (active)
same,growth inhibition,[5]; at 1.2 µM,-36% (inactive)
same,growth inhibition,[5]; at 3.7 µM,-16% (inactive)
same,growth inhibition,[5]; [17],35% (inactive)
same,growth inhibition,[5]; at 11.0 µM,-10% (inactive)
same,growth inhibition,[5]; at 33.0 µM,30% (inactive)
same,growth inhibition,[5]; [18],76% (active)
same,growth inhibition,[5]; at 50.0 µM,37.1% (inactive)
same,growth inhibition,[5]; at 100.0 µM,83% (active)
same,growth inhibition,[6]; at 1.2 µM,-39% (inactive)
same,growth inhibition,[6]; at 3.7 µM,-32% (inactive)
same,growth inhibition,[6]; at 11.0 µM,-17% (inactive)
same,growth inhibition,[6]; at 33.0 µM,25% (inactive)
same,growth inhibition,[6]; at 100.0 µM,88% (active)
same,growth inhibition,[7]; [17],-15% (inactive)
same,growth inhibition,[7]; [18],22% (inactive)
same,growth inhibition,[8]; at 1.2 µM,-31% (inactive)
same,growth inhibition,[8]; at 3.7 µM,-34% (inactive)
same,growth inhibition,[8]; at 11.0 µM,-23% (inactive)
same,growth inhibition,[8]; at 33.0 µM,31% (inactive)
same,growth inhibition,[8]; at 100.0 µM,87% (active)
same,growth inhibition,[9]; [17],45% (inactive)
same,growth inhibition,[9]; [18],54% (inactive)
same,growth inhibition,[10]; at 1.2 µM,-21% (inactive)
same,growth inhibition,[10]; at 3.7 µM,-5% (inactive)
same,growth inhibition,[10]; [17],29% (inactive)
same,growth inhibition,[10]; at 11.0 µM,4% (inactive)
same,growth inhibition,[10]; at 33.0 µM,22% (inactive)
same,growth inhibition,[10]; [18],40% (inactive)
same,growth inhibition,[10]; at 100.0 µM,73% (active)
same,growth inhibition,[11]; at 1.2 µM,-43% (inactive)
same,growth inhibition,[11]; at 3.7 µM,-44% (inactive)
same,growth inhibition,[11]; at 11.0 µM,-13% (inactive)
same,growth inhibition,[11]; at 33.0 µM,45% (inactive)
same,growth inhibition,[11]; at 100.0 µM,92% (active)
same,growth inhibition,[12]; at 1.2 µM,-74% (inactive)
same,growth inhibition,[12]; at 3.7 µM,-39% (inactive)
same,growth inhibition,[12]; at 11.0 µM,-29% (inactive)
same,growth inhibition,[12]; at 33.0 µM,51% (inactive)
same,growth inhibition,[12]; at 100.0 µM,86% (active)
same,growth inhibition,[13]; [17],30% (inactive)
same,growth inhibition,[13]; [18],75% (active)
same,growth inhibition,[13]; at 50.0 µM,90.7% (active)
same,growth inhibition,[14]; at 1.2 µM,5% (inactive)
same,growth inhibition,[14]; at 3.7 µM,32% (inactive)
same,growth inhibition,[14]; at 11.0 µM,33% (inactive)
same,growth inhibition,[14]; at 33.0 µM,60% (inactive)
same,growth inhibition,[14]; at 100.0 µM,83% (active)
O=C(/C(=C/c1ccccc1)CBr)c1ccccc1,growth inhibition,[2]; at 1.2 µM,0% (inactive)
same,growth inhibition,[2]; at 3.7 µM,11% (inactive)
same,growth inhibition,[2]; at 11.0 µM,43% (inactive)
same,growth inhibition,[2]; at 33.0 µM,90% (active)
same,growth inhibition,[2]; at 100.0 µM,99% (active)
same,growth inhibition,[3]; at 1.2 µM,17% (inactive)
same,growth inhibition,[3]; at 3.7 µM,50% (inactive)
same,growth inhibition,[3]; at 11.0 µM,82% (active)
same,growth inhibition,[3]; at 33.0 µM,96% (active)
same,growth inhibition,[3]; at 100.0 µM,99% (active)
same,growth inhibition,[15]; at 1.2 µM,-1% (inactive)
same,growth inhibition,[15]; at 3.7 µM,7% (inactive)
same,growth inhibition,[15]; at 11.0 µM,49% (inactive)
same,growth inhibition,[15]; at 33.0 µM,95% (active)
same,growth inhibition,[15]; at 100.0 µM,99% (active)
same,growth inhibition,[4]; at 1.2 µM,4% (inactive)
same,growth inhibition,[4]; at 3.7 µM,15% (inactive)
same,growth inhibition,[4]; [17],22% (inactive)
same,growth inhibition,[4]; at 11.0 µM,61% (inactive)
same,growth inhibition,[4]; at 33.0 µM,96% (active)
same,growth inhibition,[4]; [18],98% (active)
same,growth inhibition,[4]; at 50.0 µM,66.5% (inactive) and 79.2% (active)
same,growth inhibition,[4]; at 100.0 µM,99% (active)
same,growth inhibition,[5]; at 1.2 µM,3% (inactive)
same,growth inhibition,[5]; at 3.7 µM,12% (inactive)
same,growth inhibition,[5]; [17],3% (inactive)
same,growth inhibition,[5]; at 11.0 µM,58% (inactive)
same,growth inhibition,[5]; at 33.0 µM,96% (active)
same,growth inhibition,[5]; [18],98% (active)
same,growth inhibition,[5]; at 50.0 µM,80.5% (active) and 61.1% (inactive)
same,growth inhibition,[5]; at 100.0 µM,99% (active)
same,growth inhibition,[6]; at 1.2 µM,3% (inactive)
same,growth inhibition,[6]; at 3.7 µM,9% (inactive)
same,growth inhibition,[6]; at 11.0 µM,38% (inactive)
same,growth inhibition,[6]; at 33.0 µM,93% (active)
same,growth inhibition,[6]; at 100.0 µM,99% (active)
same,growth inhibition,[7]; [17],50% (inactive)
same,growth inhibition,[7]; [18],99% (active)
same,growth inhibition,[7]; at 50.0 µM,74% (active) and 59% (inactive)
same,growth inhibition,[8]; at 1.2 µM,2% (inactive)
same,growth inhibition,[8]; at 3.7 µM,6% (inactive)
same,growth inhibition,[8]; at 11.0 µM,47% (inactive)
same,growth inhibition,[8]; at 33.0 µM,95% (active)
same,growth inhibition,[8]; at 100.0 µM,99% (active)
same,growth inhibition,[9]; [17],25% (inactive)
same,growth inhibition,[9]; [18],93% (active)
same,growth inhibition,[9]; at 50.0 µM,41.5% (inactive) and 67.5% (inactive)
same,growth inhibition,[10]; at 1.2 µM,-3% (inactive)
same,growth inhibition,[10]; at 3.7 µM,0% (inactive)
same,growth inhibition,[10]; [17],22% (inactive)
same,growth inhibition,[10]; at 11.0 µM,54% (inactive)
same,growth inhibition,[10]; at 33.0 µM,94% (active)
same,growth inhibition,[10]; [18],94% (active)
same,growth inhibition,[10]; at 50.0 µM,57.4% (inactive) and 83.7% (active)
same,growth inhibition,[10]; at 100.0 µM,99% (active)
same,growth inhibition,[11]; at 1.2 µM,4% (inactive)
same,growth inhibition,[11]; at 3.7 µM,14% (inactive)
same,growth inhibition,[11]; at 11.0 µM,62% (inactive)
same,growth inhibition,[11]; at 33.0 µM,95% (active)
same,growth inhibition,[11]; at 100.0 µM,99% (active)
same,growth inhibition,[12]; at 1.2 µM,3% (inactive)
same,growth inhibition,[12]; at 3.7 µM,11% (inactive)
same,growth inhibition,[12]; at 11.0 µM,67% (inactive)
same,growth inhibition,[12]; at 33.0 µM,97% (active)
same,growth inhibition,[12]; at 100.0 µM,99% (active)
same,growth inhibition,[16]; at 1.2 µM,5% (inactive)
same,growth inhibition,[16]; at 3.7 µM,21% (inactive)
same,growth inhibition,[16]; at 11.0 µM,77% (active)
same,growth inhibition,[16]; at 33.0 µM,96% (active)
same,growth inhibition,[16]; at 100.0 µM,99% (active)
same,growth inhibition,[13]; [17],68% (inactive)
same,growth inhibition,[13]; [18],99% (active)
same,growth inhibition,[13]; at 50.0 µM,74.5% (active) and 90.6% (active)
same,growth inhibition,[14]; at 1.2 µM,6% (inactive)
same,growth inhibition,[14]; at 3.7 µM,22% (inactive)
same,growth inhibition,[14]; at 11.0 µM,81% (active)
same,growth inhibition,[14]; at 33.0 µM,96% (active)
same,growth inhibition,[14]; at 100.0 µM,99% (active)
